Experimental data from PubChem BioAssay (Tox21).
Unmarked numbers belong to inactive results. Records with an inconclusive call do not appear. Where a call stands in place of a potency, no number is given. Active and inactive are the calls of the source. Calls come from the whole dose curve; as a rule, active = well fitted curve in the direction sought with a large enough effect in the repeat runs; inconclusive = weak or mixed curves; inactive = no such curve, though single readings can be large; an effect the other way counts as inactive or inconclusive.

What was measured:
[1] = qHTS RealTime-Glo MT Cell Viability Assay in HEK293 cells - 0 hour (AID 1224880); note: top concentration of the series differs between compounds; nearly all actives have a fitted effect of over 45% in size
How it was run: (§1)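 Luminescence, which tracks viable cell number through reduction of the prosubstrate to a NanoLuc substrate, was read over continuous 37 C culture. Cells (600/well) were premixed with reagent and rested 5 h before 23 nL of compound in DMSO was pinned.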

[2] = A CellTox Green Cytotoxicity Assay to monitor cytotoxicity in HEK293 cells - 32 hour (AID 1224881); note: nearly all actives have a fitted effect of over 40% in size
How it was run: (§2)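 Fluorescence from a DNA-binding dye excluded by viable cells was measured repeatedly in the same HEK293 wells (600 cells/well) during continuous compound exposure at 37 C. Each assay gives one read point: 0, 8, 16, 24, 32 or 40 h.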

[3] = A CellTox Green Cytotoxicity Assay to monitor cytotoxicity in HepG2 cells - 0 hour (AID 1224882); note: nearly all actives have a fitted effect of over 35% in size
How it was run: (§3)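 Real-time cytotoxicity: fluorescence of a cell-impermeant cyanine dye binding DNA of dead HepG2 cells, measured repeatedly (0–40 h) during compound exposure at 37 C. Cells seeded 600/well with reagent, dosed after 5 h.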

[4] = A CellTox Green Cytotoxicity Assay to monitor cytotoxicity in HepG2 cells - 32 hour (AID 1224883); note: nearly all actives have a fitted effect of over 50% in size
How it was run: as §3

[5] = A CellTox Green Cytotoxicity Assay to monitor cytotoxicity in HEK293 cells - 8 hour (AID 1224884); note: nearly all actives have a fitted effect of over 35% in size
How it was run: as §2

[6] = qHTS RealTime-Glo MT Cell Viability Assay in HepG2 cells - 16 hour (AID 1224885); note: nearly all actives have a fitted effect of over 50% in size
How it was run: (§4)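 Real-time, nonlytic viability: 600 HepG2 cells/well mixed with NanoLuc enzyme plus prosubstrate; 5 h settle, compound (DMSO) added by pintool; luminescence monitored over 40 h at 37 C.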

[7] = A CellTox Green Cytotoxicity Assay to monitor cytotoxicity in HEK293 cells - 16 hour (AID 1224888); note: nearly all actives have a fitted effect of over 35% in size
How it was run: as §2

[8] = qHTS RealTime-Glo MT Cell Viability Assay in HepG2 cells - 0 hour (AID 1224889); note: nearly all actives have a fitted effect of over 50% in size
How it was run: as §4

[9] = A CellTox Green Cytotoxicity Assay to monitor cytotoxicity in HepG2 cells - 8 hour (AID 1224890); note: nearly all actives have a fitted effect of over 45% in size
How it was run: as §3

[10] = qHTS assay to identify small molecule antagonists of the estrogen receptor alpha (ER-alpha) signaling pathway using the BG1 cell line in the presence of 0.1 nM 17-beta-estradiol - cell viability counter screen (AID 1259241); note: nearly all actives have a fitted effect of over 40% in size
How it was run: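 VM7Luc4E2 cells (endogenous full-length ER-alpha, 4xERE-luciferase), cultured 5 days in charcoal-stripped serum, exposed to compounds with 0.1 nM 17beta-estradiol (final) for 22 hr at 37C. Viability read in same wells as live-cell protease fluorescence after 30 min.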

[11] = qHTS assay to identify small molecule antagonists of the androgen receptor (AR) signaling pathway using the MDA cell line in the presence of 0.5 nM R1881 - cell viability counter screen (AID 1259242); note: nearly all actives have a fitted effect of over 45% in size
How it was run: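 Live-cell protease activity was measured by CellTiter-Fluor fluorescence after 30 min. Before that, MDA-kb2 MMTV-luciferase cells had 16 hr at 37C without CO2, exposed to test compounds and 0.5 nM R1881 final.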

[12] = target: Estrogen receptor (Homo sapiens) (UniProt P03372); experiment: qHTS assay to identify small molecule antagonists of the estrogen receptor alpha (ER-alpha) signaling pathway using the BG1 cell line in the presence of 0.1 nM 17-beta-estradiol (AID 1259244); note: nearly all actives have a fitted effect of over 50% in size
How it was run: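 Luciferase luminescence (ONE-Glo, 30 min at room temperature) was read after 22 hr at 37C exposure to compounds plus 17beta-estradiol at 0.1 nM final. Cells were VM7Luc4E2 with endogenous ER-alpha and an ERE-driven luciferase, pre-cultured 5 days in hormone-depleted medium.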

[13] = qHTS assay to identify small molecule HDAC inhibitors (AID 1259364); note: top concentration of the series differs between compounds; nearly all actives have a fitted effect of over 45% in size
How it was run: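 Luminescence read after 30 min room-temperature HDAC-Glo incubation measures cellular class I/II HDAC activity. Compounds were applied for 2 hr at 37 C to HCT-116 wild-type cells seeded the day before.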

[14] = qHTS assay to identify small molecule HDAC inhibitors - cell viability counter screen (AID 1259365)
How it was run: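 Wild-type HCT-116 cells, 1,500/well, cultured overnight, then compound-treated 2 h at 37 C. Viability measured as ATP luminescence with CellTiter-Glo after 30 min at room temperature.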

[15] = qHTS assay to identify small molecule agonists of the sonic hedgehog signaling (Shh) pathway - cell viability counter screen (AID 1259366); note: nearly all actives have a fitted effect of over 50% in size
How it was run: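 NIH/3T3-derived Gli1-Luc reporter cells, 2,000 per well, received compound after 4 h and were treated about 23 h at 37C. Viability measured in the same wells by CellTiter-Fluor fluorescence after 1 h.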

[16] = qHTS assay to identify small molecule antagonists of the sonic hedgehog signaling (Shh) pathway - cell viability counter screen (AID 1259367); note: nearly all actives have a fitted effect of over 55% in size
How it was run: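 Fluorescence read-out (CellTiter-Fluor, 1 hr at 37C) taken after 23 hr compound treatment of 3T3 Gli1-Luc cells stimulated with conditioned medium. Cells were seeded at 2,000 per well and pre-incubated 4 hr.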

[17] = qHTS RealTime-Glo MT Cell Viability Assay in HEK293 cells - 24 hour (AID 1224886); note: nearly all actives have a fitted effect of over 50% in size; note: potency is the fitted concentration of half-maximal effect; for activity change, negative = cytotoxicity: top concentration of the series differs between compounds
How it was run: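 Cells + reagent dispensed (600 cells/well, HEK293) → 5 h at 37 C/5% CO2 → 23 nL compound in DMSO pinned → 40 h at 37 C → luminescence read at 0, 8, 16, 24, 32, 40 h.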

[18] = qHTS RealTime-Glo MT Cell Viability Assay in HEK293 cells - 8 hour (AID 1224887); note: nearly all actives have a fitted effect of over 50% in size; note: potency is the fitted concentration of half-maximal effect; for activity change, negative = cytotoxicity: top concentration of the series differs between compounds
How it was run: as §1

[19] = target: Androgen receptor (Homo sapiens) (UniProt P10275); experiment: qHTS assay to identify small molecule antagonists of the androgen receptor (AR) signaling pathway using the MDA cell line in the presence of 0.5 nM R1881 (AID 1259243); note: nearly all actives have a fitted effect of over 50% in size
How it was run: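 Luminescent reporter readout (ONE-Glo, 30 min, room temperature) after 16 hr co-treatment of MDA-kb2 cells with test compounds and 0.5 nM R1881 final, at 37C without CO2. The MMTV-driven luciferase responds to both AR and GR.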

Chain of Androgen receptor (Homo sapiens) (P10275 whole entry, looked up): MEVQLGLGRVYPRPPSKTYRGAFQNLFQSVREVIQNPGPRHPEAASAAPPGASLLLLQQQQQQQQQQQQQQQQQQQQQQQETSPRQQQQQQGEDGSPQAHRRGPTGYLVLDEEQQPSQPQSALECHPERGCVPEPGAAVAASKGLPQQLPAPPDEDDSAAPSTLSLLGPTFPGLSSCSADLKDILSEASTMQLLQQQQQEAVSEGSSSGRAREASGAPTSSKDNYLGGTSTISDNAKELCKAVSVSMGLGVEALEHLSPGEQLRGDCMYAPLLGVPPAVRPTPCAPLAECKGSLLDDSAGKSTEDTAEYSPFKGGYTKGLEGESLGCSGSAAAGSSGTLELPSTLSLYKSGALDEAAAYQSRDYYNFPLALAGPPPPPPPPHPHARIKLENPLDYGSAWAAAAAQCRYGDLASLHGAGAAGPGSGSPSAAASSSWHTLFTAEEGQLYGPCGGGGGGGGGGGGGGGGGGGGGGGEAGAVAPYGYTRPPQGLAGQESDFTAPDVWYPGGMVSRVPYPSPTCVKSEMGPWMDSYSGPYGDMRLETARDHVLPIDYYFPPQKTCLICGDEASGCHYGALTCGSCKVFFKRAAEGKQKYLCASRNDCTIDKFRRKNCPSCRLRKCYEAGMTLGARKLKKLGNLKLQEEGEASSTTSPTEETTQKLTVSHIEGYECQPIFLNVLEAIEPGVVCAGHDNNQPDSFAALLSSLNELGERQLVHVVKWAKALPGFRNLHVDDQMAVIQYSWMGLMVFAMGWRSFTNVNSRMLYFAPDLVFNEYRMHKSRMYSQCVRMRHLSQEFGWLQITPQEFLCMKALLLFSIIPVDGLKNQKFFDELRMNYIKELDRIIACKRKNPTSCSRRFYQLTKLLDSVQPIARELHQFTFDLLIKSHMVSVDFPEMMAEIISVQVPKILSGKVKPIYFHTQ
Chain of Estrogen receptor (Homo sapiens) (P03372 whole entry, looked up): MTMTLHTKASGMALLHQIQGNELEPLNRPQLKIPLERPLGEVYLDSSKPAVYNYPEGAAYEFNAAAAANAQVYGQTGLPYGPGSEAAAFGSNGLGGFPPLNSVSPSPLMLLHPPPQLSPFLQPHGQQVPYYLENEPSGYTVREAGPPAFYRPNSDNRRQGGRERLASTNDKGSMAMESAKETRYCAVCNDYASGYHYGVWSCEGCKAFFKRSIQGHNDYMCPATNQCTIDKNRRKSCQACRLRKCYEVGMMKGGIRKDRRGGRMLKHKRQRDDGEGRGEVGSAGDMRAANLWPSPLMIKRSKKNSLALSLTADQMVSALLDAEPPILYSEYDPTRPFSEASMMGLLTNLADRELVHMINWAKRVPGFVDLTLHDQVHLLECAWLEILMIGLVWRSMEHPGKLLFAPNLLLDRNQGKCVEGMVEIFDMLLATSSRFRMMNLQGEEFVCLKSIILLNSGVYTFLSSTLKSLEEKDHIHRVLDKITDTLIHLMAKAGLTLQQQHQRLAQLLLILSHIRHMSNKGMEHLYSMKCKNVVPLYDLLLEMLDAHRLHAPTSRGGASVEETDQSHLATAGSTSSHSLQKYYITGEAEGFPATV

Question: Which results are given for `CCCCCCCC/C=C\CCCCCCCC(=O)OCCCC`?
Answer: activity change, negative = cytotoxicity [1]: -2.24% [at 15.8 µM]; cytotoxicity increase [2]: -35.2% [at 15.8 µM]; cytotoxicity [3]: -2.01% [at 15.8 µM]; cytotoxicity increase [4]: -13.6% [at 15.8 µM]; cytotoxicity increase [5]: -25.9% [at 15.8 µM]; activity change, negative = cytotoxic [6]: 1.32% [at 15.8 µM]; activity change [7]: -29.4% [at 15.8 µM]; activity change, negative = cytotoxicity [8]: -22.5% [at 15.8 µM]; cytotoxicity increase [9]: -0.525% [at 15.8 µM]; activity change, negative = cytotoxicity [10]: -3.36% [at 19 µM]; viability change, negative = cytotoxic [11]: -4.19% [at 19 µM]; activity change, negative = inhibition [12]: -2.58% [at 19 µM]; activity change, negative = inhibition [13]: 2.78% [at 19 µM]; activity change, negative = cytotoxicity [14]: -0.686% [at 19 µM]; viability change, negative = cytotoxic [15]: -5.96% [at 19 µM]; viability change, negative = cytotoxic [16]: 1.8% [at 19 µM]

Question: For `CCCCCCCCCCl`, which Potency [1] is on record?
Answer: inactive

Question: And the Potency [2]?
Answer: inactive

Question: What about the outcome [3] of the same compound?
Answer: inactive

Question: What about the Potency [4] of the same compound?
Answer: inactive

Question: What about the outcome [6] of the same compound?
Answer: inactive

Question: And the Potency [17]?
Answer: inactive

Question: What about the Potency [18] of the same compound?
Answer: inactive

Question: And the outcome [7]?
Answer: inactive

Question: What about the Potency [8] of the same compound?
Answer: inactive

Question: And the outcome [9]?
Answer: inactive

Question: And the Potency [10]?
Answer: inactive

Question: What about the outcome [11] of the same compound?
Answer: inactive

Question: And the Potency [13]?
Answer: inactive

Question: And the outcome [14]?
Answer: inactive

Question: And the Potency [15]?
Answer: inactive

Question: And the Potency [16]?
Answer: inactive

Question: Which results are given for `N[C@@H](CCC(=O)Nc1ccc([N+](=O)[O-])cc1)C(=O)O`?
Answer: Potency [1]: inactive; Potency [2]: inactive; outcome [3]: inactive; Potency [4]: inactive; Potency [5]: inactive; outcome [6]: inactive; Potency [17]: inactive; outcome [7]: inactive; outcome [9]: inactive; Potency [10]: inactive; Potency [19]: inactive; Potency [12]: inactive; Potency [13]: inactive; outcome [14]: inactive; Potency [15]: inactive; Potency [16]: inactive

Question: Which results are given for `ClCCCl`?
Answer: Potency [1]: inactive; Potency [2]: inactive; outcome [3]: inactive; Potency [4]: inactive; outcome [6]: inactive; Potency [17]: inactive; Potency [18]: inactive; outcome [7]: inactive; Potency [8]: inactive; outcome [9]: inactive; Potency [10]: inactive; outcome [11]: inactive; Potency [12]: inactive; Potency [13]: inactive; outcome [14]: inactive; Potency [15]: inactive; Potency [16]: inactive

Question: With `C[C@@H](Oc1ccc(CNC(=O)c2cccnc2Oc2ccc3c(c2)OCO3)c(F)c1)C(=O)O` as the compound, how does the Potency [1] read?
Answer: inactive

Question: What about the Potency [2] of the same compound?
Answer: inactive

Question: What about the outcome [3] of the same compound?
Answer: inactive

Question: And the Potency [4]?
Answer: inactive

Question: What about the outcome [6] of the same compound?
Answer: inactive

Question: What about the Potency [17] of the same compound?
Answer: inactive

Question: What about the Potency [18] of the same compound?
Answer: inactive

Question: What about the outcome [7] of the same compound?
Answer: inactive

Question: What about the Potency [8] of the same compound?
Answer: inactive

Question: What about the outcome [9] of the same compound?
Answer: inactive

Question: And the Potency [10]?
Answer: inactive

Question: What about the outcome [11] of the same compound?
Answer: inactive

Question: What about the Potency [12] of the same compound?
Answer: inactive

Question: And the Potency [13]?
Answer: inactive

Question: What about the outcome [14] of the same compound?
Answer: inactive

Question: And the Potency [15]?
Answer: inactive

Question: And the Potency [16]?
Answer: inactive

Question: Which Potency [1] does the source give for `CC(COC(C)(C)C)OCCCO` (stereo unspecified) here?
Answer: inactive

Question: And the Potency [2]?
Answer: inactive

Question: And the outcome [3]?
Answer: inactive

Question: What about the Potency [4] of the same compound?
Answer: inactive

Question: What about the Potency [5] of the same compound?
Answer: inactive

Question: And the outcome [6]?
Answer: inactive

Question: What about the Potency [17] of the same compound?
Answer: inactive

Question: What about the outcome [7] of the same compound?
Answer: inactive

Question: And the outcome [9]?
Answer: inactive

Question: What about the Potency [10] of the same compound?
Answer: inactive

Question: And the outcome [11]?
Answer: inactive

Question: What about the Potency [13] of the same compound?
Answer: inactive

Question: And the outcome [14]?
Answer: inactive

Question: And the Potency [15]?
Answer: inactive

Question: What about the Potency [16] of the same compound?
Answer: inactive

Question: With `Cc1cccc(OCC(O)CNC(C)(C)C)c1C` (stereo unspecified) as the compound, how does the Potency [1] read?
Answer: inactive

Question: And the Potency [2]?
Answer: inactive

Question: What about the outcome [3] of the same compound?
Answer: inactive

Question: What about the Potency [4] of the same compound?
Answer: inactive

Question: What about the outcome [6] of the same compound?
Answer: inactive

Question: What about the Potency [17] of the same compound?
Answer: inactive

Question: And the Potency [18]?
Answer: inactive

Question: What about the outcome [7] of the same compound?
Answer: inactive

Question: What about the Potency [8] of the same compound?
Answer: inactive

Question: And the outcome [9]?
Answer: inactive

Question: And the Potency [10]?
Answer: inactive

Question: What about the outcome [11] of the same compound?
Answer: inactive

Question: And the Potency [19]?
Answer: inactive

Question: What about the Potency [13] of the same compound?
Answer: inactive

Question: What about the outcome [14] of the same compound?
Answer: inactive

Question: What about the Potency [15] of the same compound?
Answer: inactive

Question: What about the Potency [16] of the same compound?
Answer: inactive

Question: Which results are given for `NS(=O)(=O)c1cc2c(cc1Cl)CN(C1CCCCC1)C2=O`?
Answer: Potency [1]: inactive; Potency [2]: inactive; outcome [3]: inactive; Potency [4]: inactive; outcome [6]: inactive; Potency [17]: 9.52 µM (active); Potency [18]: 9.52 µM (active); outcome [7]: inactive; Potency [8]: inactive; outcome [9]: inactive; Potency [10]: inactive; outcome [11]: inactive; Potency [19]: inactive; Potency [13]: inactive; outcome [14]: inactive; Potency [15]: inactive; Potency [16]: inactive
